Assay outcomes as filed in PubChem BioAssay.
ATXN2 expr inh = inhibitors of ATXN2 expression. Potency, µM (titrated, usually from 57 µM), for the others: top-dose activity change, negative = inhibition, hits mostly inhibitors. HEK-293 ATXN2-luciferase reporter, luminescence, 24 h. AID 1745845. 360,000 compounds, 0.72% hits; further: on the % scale 0 is the no-effect control and ±100 the full control effect; nearly all actives have a fitted effect of over 55% in size
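qHTS (up to 57 uM final) was run with 24 h compound exposure of reporter cells at 37 °C. Each well was multiplexed: SteadyGlo luminescence measured ATXN2-luciferase expression after a fluorogenic Gly-Phe-AFC viability readout (25 uM final).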
HT1080 IDH1KD tx = kills HT-1080 cells with IDH1 knockdown | Potency, µM (series often up to 46.1 µM), for the others: at the highest dose activity, negative = toxicity, actives largely listed as cytotoxic | 360,000 compounds, 2% hits | AID 686971 | HT-1080 IDH1 knockdown viability, ATP luminescence, 48 h;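 further: 0% = DMSO wells and -100% = cell-free medium wells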
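Knockdown cells (IDH1KD HT-1080) received compounds 2 h after plating at 750 cells/well and were kept 48 h at 37 °C in 5% FBS RPMI. A CellTiter-Glo luminescence read gave % activity for curve fitting.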
HepG2 tox = kills HepG2 cells in TGF-b inhibitor counter-screen; HepG2 CAGA-GFP viability, ATP luminescence, 18 h; Potency, µM (doses to about 46.1 µM), for inactives: at the top dose activity change, negative = cytotoxicity, most hits filed as cytotoxic; 410,000 compounds, 0.76% hits
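HepG2 CAGA-GFP cells (1000/well, DMEM with 1% FBS) received compound, then TGF-beta at 500 pg/mL final, and were incubated 18 hours at 37 degrees C. Viability was read by CellTiter-Glo luminescence. Media-only wells were set as complete cell-killing and DMSO as no toxicity.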
HT1080NT lethal = kills 2HG-producing HT-1080-NT fibrosarcoma cells. HT-1080-NT fibrosarcoma viability, CellTiter-Glo ATP luminescence, 48 h. Potency, µM (top dose mostly 46.1 µM), for inactives: top-dose activity, negative = less viability, usual class: cytotoxic. AID 686970. 360,000 compounds, 1.6% hits;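 further: NT is the 2HG producing partner of a matched IDH1 knockdown line; 0% = DMSO-treated cells and -100% = media-only wells without cells; nearly all actives have a fitted effect of over 55% in size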
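HT-1080-NT; 750 cells/well; 5% FBS RPMI; 48 h compound, 37 degrees C; CellTiter-Glo luminescence; curve fitting and curve-class assignment.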
ATXN viability = reduces viability in counter-screen for ATXN expression inhibitors. S2 cells (HEK-293 line with an ATXN2-luciferase reporter) viability, CellTiter-Fluor protease fluorescence, 24 h. Potency, µM (highest dose often 56.7 µM), usual class: cytotoxic. 400,000 compounds, 0.49% hits. AID 651635; further: nearly all actives have a fitted effect of over 40% in size
TGFb inhibitor = blocks TGF-b signaling. HepG2 CAGA-GFP TGF-b/SMAD3 reporter, GFP fluorescence, 18 h; TGF-beta stimulated, 500 pg/mL final. Potency, µM (series often up to 46.1 µM), inactives show at the highest dose activity, negative = inhibition, most hits filed as inhibitors. 410,000 compounds, 1.2% hits; further: on the % scale 0 is the no-effect control and ±100 the full control effect; nearly all actives have a fitted effect of over 65% in size
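HEPG2 CAGA-GFP cells (1000/well, DMEM with 1% FBS) were pre-incubated 2 h at 37 degrees C, given compound by pin tool, then stimulated with TGF-beta at 500 pg/mL final for 18 h before per-cell GFP fluorescence imaging.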
Active calls of the source: *; [ ] = another dose, or the depositor's remark. Rows were chosen to be rich in hits. Some 3.8% of all compounds tested hit in one or more screens of this group. The call rests on the fitted dose curve; in most records, active means well fitted curve in the direction sought with a large enough effect; inconclusive means small, poorly fitted or top-dose-only effect, or another doubt; inactive means no such curve, though single readings can be large; an effect the other way counts as inactive or inconclusive. Potency means the concentration at half of the fitted maximal effect.

Screening Cc1ccc(OCCCCN2CCCCC2)c(C)c1 returned ATXN2 expr inh -1%, HT1080 IDH1KD tx 0%, HepG2 tox 2%, HT1080NT lethal -2%, ATXN viability inactive and TGFb inhibitor -5%.
For Cc1[nH]nc(C(=O)NN=Cc2ccccc2Cl)c1N=NN(C)C the results were ATXN2 expr inh 0%, HT1080 IDH1KD tx 23µM*, HepG2 tox 20µM*, HT1080NT lethal 21µM*, ATXN viability inconclusive and TGFb inhibitor 10µM*.
CC(C)(C)NNC(=S)Nc1cccc(F)c1 was read as ATXN2 expr inh -2%, HT1080 IDH1KD tx 5.8µM*, HepG2 tox -56%, HT1080NT lethal 2.9µM*, ATXN viability inconclusive and TGFb inhibitor inconclusive.
CC(C)(CNC(=O)c1cnn(-c2nccc(-c3cc4ccccc4o3)n2)c1C1CC1)N1CCOCC1 was read as ATXN viability inactive.
Screening Cc1noc(C)c1COc1ccc(C(=O)NNC(=O)c2ccccc2F)cc1 returned ATXN2 expr inh -9%, HT1080 IDH1KD tx 6.5µM*, HepG2 tox -6%, HT1080NT lethal inconclusive, ATXN viability inactive and TGFb inhibitor 3%.
O=C(Nc1ccc(-n2cnnn2)cc1)c1cn2ccccc2n1 was read as ATXN2 expr inh 4%, HT1080 IDH1KD tx inconclusive, HepG2 tox 4%, HT1080NT lethal -29%, ATXN viability inactive and TGFb inhibitor 0%.
`COc1ccc(N=Nc2ccc(N)nc2N)cc1` gave ATXN2 expr inh 49%, HT1080 IDH1KD tx 18%, HepG2 tox -11%, HT1080NT lethal inconclusive, ATXN viability inactive and TGFb inhibitor -3%.
O=C(NCc1ccccc1)c1cccc2c(-c3ccc(F)c(F)c3)coc12 was read as ATXN2 expr inh 8%, HT1080 IDH1KD tx inconclusive, HepG2 tox -19%, HT1080NT lethal inconclusive, ATXN viability inactive and TGFb inhibitor inconclusive.
C[C@H](CO)N1C[C@H](C)[C@@H](CN(C)C(=O)Nc2ccc(C(F)(F)F)cc2)Oc2c(NC(=O)Nc3ccccc3)cccc2C1=O was read as ATXN2 expr inh inconclusive, HT1080 IDH1KD tx -23%, HepG2 tox -44%, HT1080NT lethal inconclusive and TGFb inhibitor inconclusive.
For Cc1cc(N/N=C2/CCCc3ccccc32)nc2ccccc12 the results were ATXN2 expr inh -3%, HT1080 IDH1KD tx -19%, HepG2 tox 11µM*, HT1080NT lethal inconclusive, ATXN viability inconclusive and TGFb inhibitor 16µM*.
Screening CC(NCCCOc1cccc2ccccc12)c1ccccc1 (configuration not stated) returned HT1080 IDH1KD tx inconclusive, HepG2 tox 20µM*, HT1080NT lethal inconclusive, ATXN viability inconclusive and TGFb inhibitor inconclusive.
COc1ccc(OCC(=O)N/N=C(\C)CC(=O)Nc2cccc([N+](=O)[O-])c2)cc1 was read as HT1080 IDH1KD tx 4%, HepG2 tox 1%, HT1080NT lethal -5%, ATXN viability inactive and TGFb inhibitor 4%.
CCC(=O)Nc1c(C#N)c2nc3ccccc3nc2n1-c1ccc(C)cc1 was read as ATXN2 expr inh -10%, HT1080 IDH1KD tx -1%, HepG2 tox -18%, HT1080NT lethal 2% and TGFb inhibitor -23%.
Screening O=C(/C=C/c1ccc(O)cc1)c1ccc(NC2=C(N3CCCCC3)C(=O)c3ccccc3C2=O)cc1 returned ATXN2 expr inh inconclusive, HT1080 IDH1KD tx inconclusive, HepG2 tox -61%, HT1080NT lethal -19%, ATXN viability inconclusive and TGFb inhibitor 6.3µM*.
For COc1cc(C2c3c(-c4ccccc4O)n[nH]c3C(=O)N2CCO)ccc1OCc1ccccc1 (configuration not stated) the results were HepG2 tox -18% and TGFb inhibitor -25%.
CN(C)CCCNc1cc(O)c2ncccc2c1 was read as ATXN2 expr inh 20µM*, HepG2 tox 7.1µM*, ATXN viability inconclusive and TGFb inhibitor inconclusive.
`Cc1ccc(N2CCN(C(=O)CCc3c(C)nc4ncnn4c3C)CC2)c(C)c1` gave ATXN2 expr inh -26%, HepG2 tox -23%, ATXN viability inactive and TGFb inhibitor inconclusive.
`FC(F)(F)c1ccc(C2[C@H]3CN(Cc4cccnc4)[C@H](c4ccccc4)C34CC2(c2cccnc2)C4)cc1` (some centres not stated) gave ATXN2 expr inh inconclusive, HT1080 IDH1KD tx inconclusive, HepG2 tox -105%, HT1080NT lethal inconclusive, ATXN viability inconclusive and TGFb inhibitor 8.9µM*.
Screening Clc1ccc(OCCOCCOc2cccc3cccnc23)c(Br)c1 returned ATXN2 expr inh -13%, HT1080 IDH1KD tx inconclusive, HepG2 tox 16µM*, HT1080NT lethal inconclusive, ATXN viability inactive and TGFb inhibitor inconclusive.
Screening COc1cccc(NC(=O)c2ccc3c(c2)OCO3)c1 returned ATXN2 expr inh 22%, HT1080 IDH1KD tx -8%, HepG2 tox -59%, HT1080NT lethal -12%, ATXN viability inactive and TGFb inhibitor -24%.
`CC1=CC(C)(C)N2C(=O)C(=Nc3ccc(O)cc3)c3cccc1c32` gave ATXN2 expr inh inconclusive, HT1080 IDH1KD tx 26µM*, HepG2 tox -97%, HT1080NT lethal 16µM* and TGFb inhibitor 13µM*.
O=C(CCl)N1N=C(c2ccco2)CC1c1ccco1 (configuration not stated) was read as ATXN2 expr inh -15%, HT1080 IDH1KD tx inconclusive, HepG2 tox -85%, HT1080NT lethal 26µM*, ATXN viability inactive and TGFb inhibitor 11µM*.
CC(=O)Nc1ccc(-c2ccnc3c2CC(C)(C(=O)NCc2ccco2)O3)cc1 (configuration not stated) was read as ATXN2 expr inh -16%, HT1080 IDH1KD tx 2.6µM*, HepG2 tox 0%, HT1080NT lethal inconclusive, ATXN viability inconclusive and TGFb inhibitor 12%.
O=C(Nc1cccc(Br)c1)Nc1nc2c(s1)CCCCCC2 was read as ATXN2 expr inh -28%, HepG2 tox -18%, ATXN viability inconclusive and TGFb inhibitor 11µM*.
For O=C(NCC1CCCCC1)C1(CC2CC(c3cccc(Br)c3)=NO2)CCNCC1 (configuration not stated) the results were ATXN2 expr inh inconclusive, HT1080 IDH1KD tx -30%, HepG2 tox 16µM*, HT1080NT lethal -18% and TGFb inhibitor inconclusive.
For CCc1cccc(NC(=O)CNS(=O)(=O)c2ccc3nc(C)sc3c2)c1 the results were HepG2 tox -23%.
